IMPase Li inh – qHTS Assay for Identifying the Cell-Membrane Permeable IMPase Inhibitors: Potentiation with Lithium; CHO-M1 cells, IP1 TR-FRET (IP-One), carbachol + lithium; Potency, µM (titrated, usually from 59.4 µM), for inactives: at the highest dose activity, negative = IMPase inhibition, hits mostly inhibitors; 0.35% of 210,000 active;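 further: IP1 builds up when IMPase is blocked and the TR-FRET signal falls; potency means the concentration at half of the fitted maximal effect; plate controls were basal vehicle for no effect and high inhibitor control for full effect; nearly all actives have a fitted effect of over 50% in size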
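Readout is a homogeneous TR-FRET IP1 immunoassay (Ex 320, Em 665 and 620), where raised cytosolic IP1 lowers signal. Cells were CHO-M1 treated 30 min at 37C with test compounds plus a little lithium; AC50 values came from Hill-equation fitting.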
ALDH1A1 block – qHTS Assay for Inhibitors of Aldehyde Dehydrogenase 1 (ALDH1A1); Aldehyde dehydrogenase 1A1 (Homo sapiens), P00352; Purified ALDH1A1, NADH fluorescence, propionaldehyde substrate; Potency, µM (highest dose often 75.3 µM), without a hit: top-dose activity, negative = inhibition, hits mostly inhibitors; 7.3% of 220,000 active; AID 1030, 2008; active means well fitted inhibition curve with a large enough effect, not every such curve was filed as active; inconclusive means small, poorly fitted or top-dose-only effect, or another doubt; inactive means no such curve, though single readings can be large or run the other way;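 further: potency means the concentration at half of the fitted maximal effect; plate controls were no enzyme wells and a reference inhibitor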
ALOX12 inhib – qHTS Assay for Inhibitors of 12-hLO (12-human lipoxygenase). 0.12% of 150,000 active. Potency, µM (doses to about 57.1 µM), without a hit: at the highest dose activity change, negative = inhibition, usual class: inhibitors. AID 1452, 2008. purified 12-hLO, xylenol orange hydroperoxide absorbance; further: potency means the concentration at half of the fitted maximal effect; nearly all actives have a fitted effect of over 55% in size
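Purified human 12hLO (150 nM final) was preincubated with compounds for 15 min at room temperature in 25 mM Hepes pH 7.0, 0.01% Triton X-100, then reacted with 40 uM arachidonic acid for 30 min. Hydroperoxide was detected with ferrous iron/xylenol orange.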
PNC assembly inh – High Content Assay for Compounds that inhibit the Assembly of the Perinucleolar Compartment; PC3M PTB-GFP, PNC prevalence imaging, 16 h; stronger effect = lower value; activity change (PNC), negative = inhibition, % at 10 µM; 3.1% of 140,000 active; AID 2417, 2010;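 active means readout at or below -70, meaning at least 70% loss of cells showing the perinucleolar compartment, a nuclear body marking cancer cells; inconclusive means readout between -30 and a set limit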;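 further: plate controls were DMSO wells for no effect and camptothecin positive control wells for full effect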
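PC3M cells stably expressing PTB-GFP, 750–1000 cells/well, treated 16 h at 37 °C with compound (23 nl of library stock), in duplicate. After paraformaldehyde fixation and Hoechst stain, imaged at 20x; PNC prevalence scored by image analysis.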
IMPase cell inh – qHTS Assay for Identifying the Cell-Membrane Permeable IMPase Inhibitors. CHO-M1 cells, IP1 accumulation, HTRF TR-FRET ratio. inhibition (IP1 accumulation), % at 46.1 µM. 120,000 tested, under 10 active. AID 901, 2007; active means well fitted curve in the direction sought with a large enough effect in the signal ratio, not every such curve was filed as active; inconclusive means small, poorly fitted or top-dose-only effect, or a change in a side signal; inactive means no such curve, though single readings can be large or run the other way; the % refers to the signal ratio;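 further: cells stimulated with carbachol in lithium chloride buffer; plate controls were DMSO basal wells for no effect and reference inhibitor wells for full effect; higher means more IMPase inhibition seen as more IP1 and lower FRET ratio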
Target sequence (P97697 whole entry, looked up): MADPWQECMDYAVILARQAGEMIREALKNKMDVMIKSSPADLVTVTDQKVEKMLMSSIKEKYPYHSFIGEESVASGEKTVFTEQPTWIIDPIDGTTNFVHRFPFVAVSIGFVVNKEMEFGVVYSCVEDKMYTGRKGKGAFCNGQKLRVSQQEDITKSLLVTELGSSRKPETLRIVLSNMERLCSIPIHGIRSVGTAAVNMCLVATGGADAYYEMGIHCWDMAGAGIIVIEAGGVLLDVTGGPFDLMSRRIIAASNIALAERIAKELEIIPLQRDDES
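Seeded CHO-M1 cells were dosed with compound at up to 46 uM, stimulated with carbachol for 30 min, then lysed in IP-One detection reagents. Higher IP1 lowers the TR-FRET signal.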
HPGD block – qHTS Assay for Inhibitors of HPGD (15-Hydroxyprostaglandin Dehydrogenase). 15-hydroxyprostaglandin dehydrogenase [NAD(+)] (Homo sapiens), P15428. purified HPGD, NADH fluorescence kinetic, PGE2 substrate. Potency, µM, without a hit: at the top dose activity change, negative = inhibition, actives largely listed as inhibitors. 4.3% of 150,000 active. AID 894, 2007; active means well fitted inhibition curve with a large enough effect, not every such curve was filed as active; inconclusive means small, poorly fitted or top-dose-only effect, or another doubt; inactive means no such curve, though single readings can be large or run the other way; further: potency means the concentration at half of the fitted maximal effect
Target sequence (P15428 whole entry, looked up): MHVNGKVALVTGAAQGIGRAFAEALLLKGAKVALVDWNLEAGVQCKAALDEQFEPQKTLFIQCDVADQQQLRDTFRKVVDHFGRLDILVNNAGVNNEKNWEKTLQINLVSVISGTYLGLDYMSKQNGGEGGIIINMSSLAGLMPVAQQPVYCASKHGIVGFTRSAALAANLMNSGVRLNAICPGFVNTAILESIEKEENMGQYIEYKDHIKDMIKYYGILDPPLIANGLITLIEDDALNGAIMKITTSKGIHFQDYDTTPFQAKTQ
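20 nM HPGD preincubated 15 min at room temperature with compound in 50 mM Tris-HCl pH 8, 0.01% Tween 20. Started with 1 mM NAD+ and 30 uM prostaglandin E2; NADH fluorescence (360/450 nm) read 5 times over 30-s intervals, last minus first.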
Starred values were filed as active, the others as inactive; ? = inconclusive; nt = no result shown; [ ] = another dose, or the depositor's remark. Shown are actives, neighbours in structure and some others; about 11% of the full set was active somewhere. Unless noted, the call rests on the fitted dose curve; in most records, active means well fitted curve in the direction sought with a large enough effect; inconclusive means small, poorly fitted or top-dose-only effect, or another doubt; inactive means no such curve, though single readings can be large; an effect the other way counts as inactive or inconclusive. Unless noted, on the % scale 0 is the no-effect control and ±100 the full control effect.

SMILES	IMPase Li inh	ALDH1A1 block	ALOX12 inhib	PNC assembly inh	IMPase cell inh	HPGD block
CC[C@H](C)[C@@H](NC(=O)O[C@@H]1C(=O)c2ccc(OC)cc2O[C@H]1c1ccc2c(c1)OCO2)C(=O)OC	12.1%	?	nt	nt	nt	0.4%
COc1ccccc1COCC(O)CN(Cc1ccco1)Cc1ccccc1O (stereo not given)	1.1%	-9.9%	-13.3%	-116.4*	nt	-11.6%
COCC(C)NC(=O)c1cnn2c(C(F)F)cc(-c3ccccc3)nc12 (stereo not given)	nt	nt	nt	nt	10.9	nt
Cc1nc2c(C)cccc2cc1C(=O)N/N=C/c1ccc(N(C)C)cc1	35.7%[38.3 µM]	11.2µM*	8.7%	-29.6	?	-18.0%
CCC(NC(=O)CCc1ccccc1)c1ccccc1 (stereo not given)	0.1%	3.8%	nt	nt	nt	nt
O=C(O)Cn1nc(-c2ccccc2)oc1=O	14.6%[38.3 µM]	5.6%	-5.5%	-24.2	-4.0	-15.9%
COc1ncc2nc(-c3cccs3)c(=O)n(C)c2n1	-7.1%	?	nt	nt	nt	nt
COc1cccc(Cn2c(=O)c(-c3cn(C)c4ccccc34)nc3cnc(OC)nc32)c1	-3.9%	-7.3%	nt	nt	nt	nt
CCOC(=O)c1c(N)sc(C(N)=O)c1C	-10.4%[38.3 µM]	25.1µM*	4.5%	13.8	-13.4	?
Cn1cnc([N+](=O)[O-])c1SCC(=O)O	-4.1%	-7.2%[13.5 µM]	2.4%[11.4 µM]	nt	nt	-5.2%
CC1(C)Cc2c(sc3c2c(=N)n(Cc2ccco2)c(=O)n3CC(=O)Nc2ccc(Cl)cc2)CO1	42.9%[38.3 µM]	20µM*	-4.1%	8.4	3.4	-20.5%
C=CCn1c(CC#N)nnc1N1CCOCC1	22.1%[38.3 µM]	8.91µM*	-4.6%	-103.4*	3.1	-3.7%
Cc1ccc(C(=O)OCC(=O)c2ccc(Cl)s2)s1	-21.2%[38.3 µM]	?	-3.6%	10.1	0.8	15.8µM*
COc1ccc2c(c1)C(=O)[C@H](OC(=O)NCCc1ccc(OC)c(OC)c1)[C@@H](c1ccc(OC)c(Br)c1)O2	24.4%	-7.5%	nt	nt	nt	-6.2%
COc1cc(NC(=O)CN(C)C2CCCCC2)c(C)cc1[N+](=O)[O-]	5.3%	9.0%	-0.2%	-3.8	-4.7	-6.9%
CC(=O)N[C@H](C(=O)O)C(C)(C)SN=O	10.7%	1.9%	nt	nt	nt	5.1%
O=[N+]([O-])c1ccc(CSc2ncnc3c2ncn3[C@@H]2O[C@@H](CO)[C@@H](O)[C@H]2O)cc1	nt	nt	-5.0%	nt	3.3	nt
O=C(CCOc1ccccc1)OCC(=O)c1cc2ccccc2o1	5.2%[38.3 µM]	-7.1%	-15.5%	-10.4	-8.5	31.6µM*
CC(C)(O)c1cc(=O)sc2nc3ccccc3n12	1.5%	3.2%	-3.5%	-100.0*	4.1	-11.2%
O=c1c(Cl)c(Cl)cnn1Cc1nnc(-c2ccccc2Br)o1	-8.4%	3.55µM*	nt	nt	nt	nt
Cc1c(C(=O)OC(C)C)sc(N)c1C(=O)OC(C)C	14.6%	?	0.3%	9.3	nt	22.4µM*
COC(=O)[C@@H]1C[C@H]1[C@@H](NC(=O)c1ccc(Br)cc1)c1ccccc1	2.1%	-3.3%	-3.4%	nt	nt	-2.0%
CCOC1=C/C(=C/c2c(N)n3nc(-c4ccccc4)sc3nc2=O)C=CC1=O	-7.1%	?	nt	nt	nt	nt

High-throughput results as filed in PubChem BioAssay.
